Data on twelve sequences can be found in article PMC5700166.

Experiment [1] deals with T1, GST-Nv-NF-kB (Ser allele) (Nematostella vectensis, UniProt A7UNT2 2-411).
T1 sequence: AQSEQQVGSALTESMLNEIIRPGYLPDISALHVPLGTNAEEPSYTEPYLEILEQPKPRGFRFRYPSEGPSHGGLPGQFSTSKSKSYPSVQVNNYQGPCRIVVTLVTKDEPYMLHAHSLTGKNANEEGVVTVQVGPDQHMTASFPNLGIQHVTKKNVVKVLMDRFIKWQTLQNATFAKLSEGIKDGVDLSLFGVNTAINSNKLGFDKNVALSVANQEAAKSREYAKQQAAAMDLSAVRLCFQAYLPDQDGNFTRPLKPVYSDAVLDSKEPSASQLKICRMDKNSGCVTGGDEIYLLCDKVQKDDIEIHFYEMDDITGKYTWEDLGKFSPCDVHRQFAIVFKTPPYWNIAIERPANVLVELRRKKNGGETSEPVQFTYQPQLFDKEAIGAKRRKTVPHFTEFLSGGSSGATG
In words: protein-binding microarray (PBM); PBM: ~300 nM protein, 6 mM HEPES pH 7.8, 80 mM KCl, 0.5 mM EDTA, 0.5 mM EGTA, 6% glycerol, 35 ng/ul poly-dIdC, 1% milk, 1 h, room temperature; Ap Aiptasia and Nv Nematostella (sea anemones) / Co Capsaspora / Aq Amphimedon (sponge) / Dm Drosophila / Hu human; RHD is the Rel homology domain; high values mean tight binding. The following applies: dsDNA, one strand shown.

The target of a further experiment is GST-Hu-p50 (Homo sapiens, UniProt P19838 7-356). The experiment is described as above. The following applies: dsDNA, one strand shown.
GST-Hu-p50, sequence (P19838 7-356): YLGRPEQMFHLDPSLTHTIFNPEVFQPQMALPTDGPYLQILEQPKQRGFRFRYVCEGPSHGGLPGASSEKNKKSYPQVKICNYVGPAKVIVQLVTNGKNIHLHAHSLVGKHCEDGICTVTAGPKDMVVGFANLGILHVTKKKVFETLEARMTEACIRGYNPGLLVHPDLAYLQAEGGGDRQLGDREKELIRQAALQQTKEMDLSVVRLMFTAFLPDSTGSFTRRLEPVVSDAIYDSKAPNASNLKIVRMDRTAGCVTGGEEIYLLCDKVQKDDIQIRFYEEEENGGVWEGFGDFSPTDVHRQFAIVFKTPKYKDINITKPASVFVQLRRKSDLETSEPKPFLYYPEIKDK

Take “CCGATTAACATCAAAAATTCCGGTGATGTTAATCGGGTCTTGATTCGCTTGACGCTGCTG”: the binding signal in experiment [1] stood at 1.4 z-score; with GST-Hu-p50 it was 3.12 z-score.
Take “CCGATTAACATCAGGGGGTGTAATGATGTTAATCGGGTCTTGATTCGCTTGACGCTGCTG”: the binding signal came out at 4.19 z-score in experiment [1] and 3.98 z-score with GST-Hu-p50.
With “CCGATTAACATCAGGGGTCCCCATGATGTTAATCGGGTCTTGATTCGCTTGACGCTGCTG”, the binding signal in experiment [1] amounted to 1.95 z-score; with GST-Hu-p50, 2.54 z-score.
Turning to “CCGATTAACATCAGGGGTTCACCTGATGTTAATCGGGTCTTGATTCGCTTGACGCTGCTG”, the values for the binding signal (in experiment [1]; with GST-Hu-p50) were 3.04 z-score and 3.78 z-score, respectively.
In the case of “CCGATTAACATCAGGGAAATAAATGATGTTAATCGGGTCTTGATTCGCTTGACGCTGCTG”, the binding signal in experiment [1] stood at 4.6 z-score; with GST-Hu-p50, 3.23 z-score.
As for “CCGATTAACATCATGCGGGAAAATGATGTTAATCGGGTCTTGATTCGCTTGACGCTGCTG”, the binding signal in experiment [1] worked out at 4.76 z-score; in the experiment with GST-Hu-p50 it was 2.69 z-score.
The corresponding values for “CCGATTAACATCAAAACTTCCCATGATGTTAATCGGGTCTTGATTCGCTTGACGCTGCTG” are 3.45 z-score and 2.96 z-score.
The corresponding values for “CCGATTAACATCAGGGAGGGTAATGATGTTAATCGGGTCTTGATTCGCTTGACGCTGCTG” are 2.16 z-score and 1.6 z-score.
The like results for “CCGATTAACATCAAGGGATTTCCTGATGTTAATCGGGTCTTGATTCGCTTGACGCTGCTG” were, in that order, 3.4 z-score and 3.68 z-score.
In the case of “CCGATTAACATCAACGCCCCCCCTGATGTTAATCGGGTCTTGATTCGCTTGACGCTGCTG”, the figures for the binding signal (in experiment [1]; with GST-Hu-p50) were 4.55 z-score and 4.25 z-score, respectively.
Consider “CCGATTAACATCAAAAACTACCCTGATGTTAATCGGGTCTTGATTCGCTTGACGCTGCTG”, for which the figures for the binding signal (in experiment [1]; with GST-Hu-p50) were 4.59 z-score and 3.73 z-score, respectively.
The corresponding values for “CCGATTAACATCAGGGACGGAAATGATGTTAATCGGGTCTTGATTCGCTTGACGCTGCTG” are 2.34 z-score and 2.19 z-score.
